# Screening data from PubChem BioAssay.
# Most compounds without a hit are left out; they make up all but 2.3% or so of the library.
# AMA1-RON2 inh = AMA1-RON2 (P. falciparum) interaction inhibition; Potency, µM (titrated, usually from 58.2 µM), for the others: top-dose activity change, negative = inhibition, actives largely listed as inhibitors; actives 0.2% (n = 360,000); AlphaScreen AMA1-biotinylated RON2 peptide binding;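 also: 0% = vehicle wells and -100% = peptide control; nearly all actives have a fitted effect of over 45% in size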
#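 AMA1 (3D7) with his tag at 25 nM final met compounds first, then biotinylated RON2 peptide at 25 nM; detection used donor plus acceptor beads, 10 µg/mL apiece, read by AlphaScreen after 30 min at room temperature.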
# AmpC detergent = AmpC beta-lactamase inhibition with detergent present | AmpC hydrolysis of nitrocefin, absorbance 480 nm, 0.01% Triton | Potency, µM (series often up to 114 µM), without a hit: at the top dose activity change, negative = inhibition, usual class: inhibitors | actives 0.041% (n = 370,000) | AID 485294;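 also: 0% = no-compound wells and -100% = no-enzyme wells; nearly all actives have a fitted effect of over 25% in size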
# Target sequence (P00811 whole entry, looked up): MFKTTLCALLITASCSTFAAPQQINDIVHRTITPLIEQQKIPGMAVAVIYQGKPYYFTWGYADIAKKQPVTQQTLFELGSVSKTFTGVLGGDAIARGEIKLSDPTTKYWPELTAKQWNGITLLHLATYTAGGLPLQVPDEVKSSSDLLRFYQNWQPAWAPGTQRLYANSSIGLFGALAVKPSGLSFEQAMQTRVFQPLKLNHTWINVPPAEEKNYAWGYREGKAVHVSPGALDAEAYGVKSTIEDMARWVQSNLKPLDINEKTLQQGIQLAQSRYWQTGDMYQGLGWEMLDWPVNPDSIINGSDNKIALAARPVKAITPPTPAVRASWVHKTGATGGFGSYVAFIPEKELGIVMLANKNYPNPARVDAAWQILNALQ
#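 AmpC (5.3 nM in the dispensed reagent) in 20 mM phosphate pH 7.0 with 0.01% (detergent screen) or 0.0001% Triton X-100 was preincubated with compounds for 15 min at room temperature. Nitrocefin was then added from an 800 uM solution, and hydrolysis was followed at 480 nm.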
# Marburg entry inh = blocks Marburg virus binding to or entry into cells | Marburg virus pseudotyped entry inhibition, cell reporter | Potency, µM (highest dose often 37.8 µM), for the others: at the highest dose activity change, negative = inhibition, hits mostly inhibitors | actives 1.8% (n = 300,000) | AID 540276; calls by dose curve; tested in HEK293 cells
# Lassa entry inh = blocks Lassa virus binding to or entry into cells. Lassa virus pseudotype entry inhibition, cell reporter. Potency, µM (doses to about 37.9 µM), for the others: at the top dose activity change, negative = inhibition, most hits filed as inhibitors. actives 1.2% (n = 300,000). AID 540256; calls by dose curve; tested in HEK293 cells; also: nearly all actives have a fitted effect of over 50% in size
# AmpC inh no detg = blocks E. coli AmpC beta-lactamase in detergent-free assay; Potency, µM (titrated, usually from 57.1 µM), for the others: top-dose activity change, negative = inhibition, actives largely listed as inhibitors; AID 485341; P00811; actives 0.52% (n = 330,000); AmpC nitrocefin hydrolysis, absorbance 480 nm, 0.0001% Triton;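 also: plate controls were no compound for no effect and no enzyme for full effect; nearly all actives have a fitted effect of over 20% in size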
#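 20 mM phosphate pH 7.0 + 0.01% (detergent screen) or 0.0001% Triton X-100; 5.3 nM AmpC reagent; cpd preinc 15 min RT; nitrocefin (800 uM stock) to start; A480 q20 s × 4 min; Activity was normalised to no-enzyme and no-compound control wells.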
# * = called active by the depositor; ? = inconclusive; · = no result shown; ! = a repeat was not active; [ ] = dose if it differs, or a comment. Unless noted, calls follow the shape of the dose curve; as a rule, active = well fitted curve in the direction sought with a large enough effect; inconclusive = small, poorly fitted or top-dose-only effect, or another doubt; inactive = no such curve, though single readings can be large; an effect the other way counts as inactive or inconclusive. Unless noted, % is scaled to controls: 0 for no effect and ±100 for the full control effect; potency is read from the fitted curve at half-maximal effect.
SMILES,AMA1-RON2 inh,AmpC detergent,Marburg entry inh,Lassa entry inh,AmpC inh no detg
COc1ccc(Cl)cc1NC(=O)c1cc(C)nc2c1c(C)nn2-c1ccccc1,·,-1%,·,26%[46.1 µM],·
N#CCC(=O)N/N=C/c1cc([N+](=O)[O-])ccc1N1CCCC1,18%,?,7%[46.1 µM],·,-41%
Cc1ccc(NC(=O)Cn2nnc(-c3ccccc3NC(=O)c3cccs3)n2)cc1,26%,-4%,?,0.58µM*,-33%
Cc1c(C(=O)N(Cc2ccco2)Cc2ccccc2Cl)oc2ccc(F)cc12,·,0%,?,-16%[46.1 µM],·
O=C(CSc1ccc(Br)c2cccc(Cl)c12)Nc1ccc(S(=O)(=O)Nc2nccs2)cc1,26%,2%,?,?,2.5µM*
C=CC1=C2C=C(C3CC3)N(Cc3ccccc3)C=C2C(=O)C(C)(OC(=O)c2ccco2)C1=O (stereo not given),·,·,-1%[14.2 µM],·,·
CCC(Nc1ccc(-c2nc(-c3ccco3)no2)cc1[N+](=O)[O-])c1ccccc1 (stereo not given),·,-2%,9%[46.1 µM],17%[46.1 µM],·
O=C(c1ccccc1)c1c2c(cc3sc4ccccc4[n+]13)-c1cccc3cccc-2c13,-16%,?,?,15µM*,107%
COC(=O)C1=C(C)N(CC2CC2)C(=NCCc2cccnc2)NC1c1ccccc1 (stereo not given),·,·,4%[14.2 µM],0%[14.3 µM],·
CCC[C@H](C)n1[nH]c(=O)cc1N,·,·,30%,·,·
Nc1ccccc1Nc1cc(-c2ccccc2)nn1-c1ccccc1,?,-13%,-5%,0%,-34%
COc1cccc(CN(C)C(=O)c2ccc(OCC(=O)Nc3cccc(C(F)(F)F)c3)c(OC)c2)c1,-20%,?,?,8.9µM*,155%
CCCOc1ccc(/C=N/NC(=S)Nc2ccccc2[N+](=O)[O-])c(O)c1,45%,-9%,?,8.2µM*,-45%
CCC(=N[C@H](CC)CO)C1=C(O)CC(C)(C)CC1=O,·,·,7%,·,·
O=[N+]([O-])c1ccccc1-c1nc(-c2ccc(Br)o2)no1,25µM*,-5%,?,?,-22%
Nc1c(-c2nc(-c3ccccc3Cl)no2)nnn1-c1ccccc1F,·,23%,·,1%[46.1 µM],·
O=C1Nc2ccccc2[C@@]12O[C@H](COc1ccccc1)CC1=C2CCC1,·,·,10%[14.2 µM],·,·
COc1ccc(N=Nc2cc(C)c(O)c(CN3CCCCC3)c2)cc1,20µM*,6%,-26%[46.1 µM],5%,2%
CCCn1ccc2c(OCC(=O)Nc3ccc(OC)c(OC)c3)cccc2c1=O,·,1%,·,?,·
CCOC(=O)C1=C(C)NC(C)=C(C(=O)OC)C1c1cccc([N+](=O)[O-])c1 (stereo not given),-11%,-11%,2.5µM*!,?,-20%
CCC1(c2ccc(Cl)cc2)NC(=O)N(Cc2ccc(C(=O)OC)cc2)C1=O (stereo not given),-13%,2%,8.9µM*,?,-10%
CCCSc1ccc(-c2nn(-c3ccccc3)cc2/C=C(/C#N)C(=O)N2CCOCC2)cc1,-32%,?,7.1µM*,?,65%
CCc1ccc(C2=NN(c3ccc(S(N)(=O)=O)cc3)C(c3ccc(F)cc3)C2)cc1 (stereo not given),20%,0%,?,7.9µM*,0.2µM*
CCc1ccc(NC(=O)C2(c3ccccc3)CC2(Cl)Cl)cc1 (stereo not given),8%,3%,0%,16µM*,-35%
Cc1ccccc1Nc1oc(-c2ccccc2)nc1C=Cc1ccccc1,·,·,-21%[14.2 µM],·,·
SMILES,AMA1-RON2 inh,AmpC detergent,Marburg entry inh,Lassa entry inh,AmpC inh no detg
Cc1cc(C)cc(N/C(N)=N/c2nc(C)cc(C)n2)c1,3%,?,?,21µM*,-46%
O=C1c2ccccc2C(=O)c2c1cccc2-n1nnc2ccccc21,12%,-9%,3%[46.1 µM],8%,-13%
Cc1ccc2oc(-c3ccc(Cl)c(NC(=O)c4cc5ccccc5o4)c3)nc2c1,·,8%,?,?,·
O=C(c1ccccc1)N1CCN(c2ccc(NCc3ccc4c(c3)OCO4)cc2)CC1,28µM*,0%,-1%,·,11%
O=C(Nc1sc2c(c1C(=O)O)CCC2)c1ccco1,10%,?,-16%,8%,-23%
CCOC(=O)C1(Cc2cccc(OC)c2)CCN(C/C=C/c2ccccc2)CC1,-16%,1%,7.9µM*,?,64%
O=C(NCc1ccco1)c1ccc(S(=O)(=O)N2CCCc3ccccc32)cc1,-8%,9%,?,16µM*,-21%
CC(=O)OC(=C(OC(C)=O)c1ccccc1)c1ccccc1,-15%,·,-1%[46.1 µM],9%[46.1 µM],·
